Compound activity (PubChem BioAssay)
E-sel TNF inh: blocks E-selectin expression induced by TNF alpha; inhibition, % at 2 µM; HUVEC TNFa-induced E-selectin immunofluorescence, high content; 120,000 compounds, 0.71% hits; AID 1246;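 active means inhibition above the batch mean plus 3 SD, and confirmed as a hit on visual image review, cut at about 43% in these data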;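 further: 0% = TNF-stimulated DMSO wells and 100% = unstimulated control wells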
MRP1 act: activators of MRP-1; H69AR cells + doxorubicin, viability rescue, CellTiter-Glo; viability increase, % at 10 µM; 140,000 compounds, 0.61% hits;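 active means viability gain under doxorubicin at or above a set limit, the compound median plus 3 SD, cut at about 4.7% in these data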;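 further: MRP-1 overexpressing cells given doxorubicin 25 µM after compound pretreatment; 18-22 h compound pretreatment then 72 h with doxorubicin before readout; 0% = doxorubicin-only wells and 100% = vehicle-treated cells without doxorubicin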
cytoskel mod: alters cytoskeleton assembly in HUVEC cells; HUVEC TNFa F-actin phalloidin imaging, high content; inhibition, % at 2 µM; 91,000 compounds, 0.18% hits; AID 836;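 active means inhibition above the batch mean plus 3 SD and confirmed as a hit by visual image inspection, cut at about 30% in these data, passing the limit was not always enough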
MRP reversal: compounds reversing MRP-mediated drug resistance; H69AR cells + 2 uM doxorubicin, CellTiter-Glo, 72 h; differential viability (reversal), % at 10 µM; 85,000 compounds, 0.04% hits; AID 602;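 active means viability drop by adding the cancer drug above about 55%, with treated viability meeting a 40% cutoff, limit read from the data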;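 further: viability without doxorubicin minus viability with 2 µM doxorubicin for each compound; larger differential means the compound sensitizes cells more to doxorubicin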
VCAM1 TNFa inh: reduces TNF alpha induced VCAM1 expression in HUVEC | HUVEC TNFa-induced VCAM-1 immunofluorescence, high-content imaging | 95,000 compounds, 0.48% hits | inhibition, % at 2 µM;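 active means inhibition above the batch mean plus 3 SD, with images confirmed as a hit by eye, cut at about 37% in these data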;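 further: 0% = TNF-stimulated DMSO wells and 100% = unstimulated control wells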
Numbers without * were called inactive; . = not tested or not shown. Only some compounds are listed: those with a hit (about 1.5% of all), similar ones and a draw of the others.

SMILES | E-sel TNF inh | MRP1 act | cytoskel mod | MRP reversal | VCAM1 TNFa inh
Cn1nc(C(F)(F)F)c(C(=O)Nc2ccc(F)cc2F)c1Sc1ccc(C(F)(F)F)cc1 | 1.4 | -0.3 | 62.9* | . | -5.7
Cc1nn(-c2ccccc2)c(Cl)c1CN(C(=O)CCl)c1cccc2ccccc12 | 95.8* | -5.3 | . | . | .
COc1ccc2nc(SCC(=O)N3CC(=O)Nc4ccccc43)c(C#N)cc2c1 | -13.6 | -0.3 | 27.6 | . | -12.0
Cc1ccc(NC(=O)CSc2nn(-c3ccc(Cl)cc3)c(=S)s2)cc1S(=O)(=O)N(C)C | . | -3.3 | . | . | .
Cc1onc(-c2c(Cl)cccc2Cl)c1C(=O)NCCc1ccc(S(N)(=O)=O)cc1 | 1.5 | -3.1 | -22.6 | 19.5 | 19.3
CC(C)NC(=O)c1cc(-n2cnnc2)ccc1Cl | -11.8 | -0.5 | 3.5 | -0.6 | 19.1
Cc1ccc(-n2c(C)nnc2SCC(=O)Nc2ccccc2)cc1 | 17.6 | 5.9* | 4.9 | 7.9 | 2.1
COc1ccc(/C(O)=C2/C(=O)C(=O)N(Cc3cccnc3)C2c2ccncc2)cc1F (stereo not given) | 70.0* | -0.9 | -10.6 | -5.7 | 3.7
CC[C@H](C)NC(=O)c1ccc(Cn2c(=S)[nH]c3c([nH]c4ccc(OC)cc43)c2=O)cc1 | . | -0.4 | . | . | .
COc1cc(CN2CCN(c3cc(C)ccc3C)CC2)cc([N+](=O)[O-])c1O | -0.5 | . | -10.4 | . | 5.8
CCOC(=O)CSc1nc(N)cc(=O)[nH]1 | 76.6* | -2.5 | 25.4 | -7.3 | -10.5
CC(C)C(NC(=O)c1ccccc1)c1nnc(SCC(=O)Nc2nccs2)n1C (stereo not given) | -11.7 | -1.9 | -24.8 | 4.4 | 7.0
C=CCOc1ccc(/C(O)=C2\C(=O)C(=O)N(CCOC)C2c2cccnc2)cc1 (stereo not given) | -17.8 | -0.1 | 0.1 | 7.8 | 37.0
O=C(Nc1ccc2nc(SCc3ccc(Cl)cc3)sc2c1)c1ccccc1C(=O)N1CCOCC1 | 53.0* | 0.4 | -18.9 | . | 26.4
CCOC(=O)C(O)(CC(=O)c1ccc(OC)cc1)C(F)(F)F (stereo not given) | 13.9 | -2.9 | 2.0 | -1.6 | -4.8
N#C/C(=C\c1cccc(Oc2ccccc2)c1)C(=O)N1CCOCC1 | -4.6 | . | . | . | .
COc1ccc(N2C(=O)CC(N3CCC(O)(c4cccc(C(F)(F)F)c4)CC3)C2=O)cc1 (stereo not given) | 6.0 | 6.5* | 12.6 | . | 3.0
COc1ccc(CC(=O)OCc2cc3ccccc3[nH]c2=O)cc1 | -24.6 | -0.6 | 3.2 | 13.4 | 4.1
COc1cccc(/C(O)=C2/C(=O)C(=O)N(Cc3cccnc3)C2c2ccco2)c1 (stereo not given) | -23.0 | -3.0 | -15.7 | -5.2 | 4.4
CCOC(=O)C(CC)n1nc(C)n2c(cc3sccc32)c1=O (stereo not given) | 45.8* | . | . | 5.4 | .
CC(=O)C1=C(C)NC(SCc2cccc3ccccc23)=C(C#N)C1c1ccco1 (stereo not given) | 67.0* | -4.8 | . | . | .
Cc1cccc(Cc2cnc(NC(=O)CN3C(=O)/C(=C/c4ccccc4)SC3=S)s2)c1 | -6.7 | 5.6* | 3.2 | . | -14.9
O=c1/c(=C/c2cn(-c3ccccc3)nc2-c2ccc(F)cc2)sc2nc3ccccc3n12 | -17.1 | -1.6 | -1.5 | . | -11.2
O=C(O)c1cc2nc3c(c(C(F)(F)F)n2n1)CCc1ccccc1-3 | . | -0.3 | -40.9 | 1.4 | 84.8*
COc1ccc2cc(CCNC(=O)C(C)C)c(=O)[nH]c2c1 | 96.1* | -0.9 | . | 13.2 | .
SMILES | E-sel TNF inh | MRP1 act | cytoskel mod | MRP reversal | VCAM1 TNFa inh
COc1ccc(/C=N/n2cc(-c3ccccc3)nc2N)cc1 | 64.5* | -4.0 | . | -36.5 | .
O=C1CC(N(Cc2cccs2)C(=O)Nc2ccccc2)C(=O)N1c1ccc(Cl)cc1 (stereo not given) | 69.8* | 2.5 | . | . | .
Cc1ccc(NC(=O)Cc2csc(-c3ccccc3)n2)cc1F | . | 5.1* | . | . | .
Cc1ccc(/C=C2/SC(=S)N(CC(=O)Nc3ncc(Cc4ccc(C)cc4)s3)C2=O)cc1 | 9.9 | -2.2 | 11.3 | -2.5 | 0.1
CC1=C(C(=O)OCCOC(C)C)C(c2cccnc2)C2=C(CCCC2=O)N1 (stereo not given) | . | -0.1 | 78.9* | 7.4 | -10.4
CCOC(=O)c1c(-c2cccs2)csc1NC(C)=O | 3.4 | -0.3 | -6.3 | 14.6 | 10.4
Cc1cc(=O)oc2cc(OC(=O)c3ccccc3)ccc12 | -17.8 | . | . | . | .
O=C(N/N=C/c1ccc[nH]1)c1sc2ccccc2c1Cl | -11.0 | -2.7 | -44.2 | . | 38.3*
CCOC(=O)CSc1nc(C)cc(=O)[nH]1 | 7.8 | 1.4 | -5.1 | -6.0 | -3.5
Cc1cc(N)ccc1S(C)(=O)=O | -29.8 | -1.9 | 5.7 | -7.4 | 10.7
CCNC(=O)NC1(C(=O)Nc2ccc3c(c2)OCCO3)CCCCC1 | -13.8 | -2.0 | -6.7 | -16.5 | 2.5
CN1CCN(S(=O)(=O)c2ccc(NC(=O)c3ccc(F)cc3)cc2)CC1 | 100.0* | -0.6 | 4.3 | 2.6 | -16.4
COc1ccc(-n2nnnc2S(=O)(=O)Cc2ccc(C(=O)O)cc2)cc1 | 17.6 | -1.5 | 13.6 | -11.0 | 23.6
COC(=O)[C@H](Cc1ccccc1)NC(=O)NCc1ccccc1OC | 14.9 | -1.1 | 8.6 | -4.6 | 19.4
O=C(CCS(=O)(=O)c1ccccc1)Nc1nc2c(s1)COc1ccccc1-2 | . | -5.5 | 46.4* | -3.5 | 24.6
COc1ccc(C2C3=C(Nc4ncnn42)c2ccccc2CCC3)cc1 (stereo not given) | . | -2.7 | -1.8 | 9.7 | 9.8
CC(C)C(=O)Nc1ccc(C(=O)NC2CCSC2=O)cc1 (stereo not given) | 31.1 | -2.8 | -2.2 | -21.9 | -4.9
O=C(Nc1ccccc1-c1nnc(SCc2ccccc2Cl)o1)c1ccccc1 | -20.8 | 3.4 | -6.0 | . | 11.0
Cc1cc(C)c(S(=O)(=O)Nc2ccc3c4c(cccc24)CC3)c(C)c1 | 15.0 | -4.4 | -23.7 | . | 88.6*
Cc1ccc(-c2nc(NC(=O)c3nn(C)cc3[N+](=O)[O-])sc2C)cc1 | 87.0* | 1.4 | -2.8 | . | 91.7*
O=C(COC(=O)c1ccccc1C(=O)c1ccc(Cl)c([N+](=O)[O-])c1)NC1CCCCCC1 | 8.6 | -5.6 | 20.4 | . | 86.8*
O=C(CCN1C(=O)c2ccccc2C1=O)C1=NN[C@@H]2C(=O)N(c3cccc(Cl)c3)C(=O)[C@H]12 | -3.7 | -1.2 | . | . | .
c1cncc(-c2nnc(-c3ccco3)o2)c1 | -1.0 | -0.1 | -3.3 | 7.2 | 1.0
Cc1cc([N+](=O)[O-])nn1CCCC(=O)Nc1sc2c(c1C(N)=O)CCC(C)C2 (stereo not given) | 84.2* | -2.5 | . | . | .
COc1ccc(CCNC(=O)c2cccnc2)cc1 | -1.5 | 0.1 | 2.2 | -31.2 | -9.4
SMILES | E-sel TNF inh | MRP1 act | cytoskel mod | MRP reversal | VCAM1 TNFa inh
COc1cccc(C(C(=O)NC(C)(C)C)N(C(=O)CCC(=O)Nc2cc(C)on2)C2CC2)c1OC (stereo not given) | 67.5* | -2.4 | -25.4 | 7.7 | -3.8
O=C(C1CCCO1)N1CCN(c2c3c(nc4cc(-c5ccc(F)cc5)nn24)CCC3)CC1 (stereo not given) | 64.7* | -4.1 | 30.4 | -12.4 | -0.9
CC1CCc2cc(F)ccc2N1C(=O)C1(C)CC1(Cl)Cl (stereo not given) | 13.0 | -3.5 | 1.4 | -8.3 | -1.6
CC(C(=O)N1c2ccccc2CCc2ccccc21)n1nnc(-c2ccc(N(C)C)cc2)n1 (stereo not given) | 5.2 | 8.2* | 9.2 | 0.2 | 11.2
S=C(NCc1cccs1)Nc1cccc(Cl)c1Cl | 80.5* | -2.1 | . | . | .
NC(=O)c1nc(C2CCCCC2)nc2c1[nH]c(=O)n2-c1ccc(F)cc1 | 25.2 | -0.9 | -12.7 | 2.5 | 17.3
Oc1ccc(Nc2nc(-c3ccc4ccccc4c3)cs2)cc1 | 13.9 | -6.6 | 18.1 | -4.6 | 74.8*
FC(F)(F)Oc1ccc(NC(=S)NCCCN2CCOCC2)cc1 | -36.1 | . | . | . | .
